Source: PubChem BioAssay
HCV inh – HCV inhibition; Huh7.5.1 HCVcc-Cre infection, luciferase reporter, 44 h; Potency, µM (series often up to 41.8 µM), without a hit: at the top dose activity change, negative = inhibition, most hits filed as inhibitors; 3.4% of 340,000 active; AID 651820
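Whole-lifecycle infectious HCVcc-Cre system; cells 1,000/well, compound then virus (~0.5 moi) added 4 h after plating, 44 h culture. Luciferase read 15 sec following 15 min substrate incubation, room temp.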
AMA1-RON2 inh – disrupts binding of P. falciparum AMA1 to RON2; AID 720542; AlphaScreen AMA1-biotinylated RON2 peptide binding; Potency, µM (top dose mostly 58.2 µM), for the others: top-dose activity change, negative = inhibition, hits mostly inhibitors; 0.2% of 360,000 active;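 further: 0% = vehicle wells and -100% = peptide control; nearly all actives have a fitted effect of over 45% in size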
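AMA1 (3D7) with his tag at 25 nM final met compounds first, then biotinylated RON2 peptide at 25 nM; detection used donor plus acceptor beads, 10 µg/mL apiece, read by AlphaScreen after 30 min at room temperature.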
Pf growth 48h – inhibits P. falciparum growth in the first generation, 48 h; P. falciparum luciferase growth in erythrocytes, 48 h; 5.9% of 310,000 active; Potency, µM (doses to about 28.7 µM), without a hit: at the top dose activity change, negative = inhibition, usual class: inhibitors
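Luminescence readout; reporter = integrated firefly luciferase in P. falciparum. RBC culture at 2% hematocrit, 0.1% parasitemia final, 37 C/5% CO2; decreased signal taken as growth inhibition.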
Pf growth 96h – P. falciparum growth inhibition at 96 hour, primary screen for plastid delayed-death inhibitors; P. falciparum luciferase reporter growth, 96 h; Potency, µM (doses to about 28.7 µM), for the others: top-dose activity change, negative = inhibition, actives largely listed as inhibitors; 6.9% of 320,000 active
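Infected RBCs, 2% Hct / 0.05% parasitemia final; luciferase-reporter P. falciparum; cpd 96 h, 37 C, 5% CO2; luciferase detection reagent; luminescence.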
Starred values were filed as active, the others as inactive; ? = inconclusive; . = no result shown; [ ] = remark or other dose. Shown are actives, neighbours in structure and some others; about 11% of the full set was active somewhere. The call rests on the fitted dose curve; in most records, active means well fitted curve in the direction sought with a large enough effect; inconclusive means small, poorly fitted or top-dose-only effect, or another doubt; inactive means no such curve, though single readings can be large; an effect the other way counts as inactive or inconclusive. Unless noted, on the % scale 0 is the no-effect control and ±100 the full control effect; potency means the concentration at half of the fitted maximal effect.

SMILES	HCV inh	AMA1-RON2 inh	Pf growth 48h	Pf growth 96h
CCOC(=O)CSc1cc(C)c(C#N)c2nc3ccccc3n12	22%	6%	11%	24%
Cc1ccc(N/C(=C\C(=O)c2ccccc2)C(=O)O)cc1	12%	31%	80%	20%
CC(Oc1ccc(Cl)cc1Cl)C(=O)NCCCN1CCOCC1 (stereo not drawn)	-9%	3%	.	-4%
COc1ccc(COC(=O)C2=C(C)NC(=O)NC2c2cccc(Br)c2)cc1 (stereo not drawn)	10µM*	-5%	?	?
CCN(CC)S(=O)(=O)c1ccc(C)c(NC(=O)COC(=O)c2ccc(C)c(S(=O)(=O)N3CCOCC3)c2)c1	3%	3%	.	-6%
O=C(O)CCSc1nc2ccccc2n1Cc1ccccc1	12%	-6%	-9%	2.9µM*
Cc1ccccc1Oc1cc(NC(=O)CCCn2nc(C)c([N+](=O)[O-])c2C)cc([N+](=O)[O-])c1	?	-8%	?	15µM*
Fc1cc2nc(-c3ccncc3)[nH]c2cc1F	-1%	10%	?	1.9µM*
CCOc1ccccc1CNC(=O)C1CCN(c2nc3ccccc3o2)CC1	-22%	0%	6%	2%
CN1CCN(C(=O)/C(=C/c2ccccc2)c2ccccc2)CC1	10%	-13%	-1%	.
C=CC[C@@H]1C=C[C@H](O/N=C/c2ccc(C(=O)N3[C@H](c4ccc(C)cc4)[C@@H](C)CC[C@H]3C(=O)OC)cc2)[C@@H](CO)O1	-5%[8.37 µM]	.	-30%	?
O=c1oc(Cc2ccccc2)nc2ccccc12	2%	-9%	44%	29%
c1ccc(-c2ccccc2OCCCN2CCOCC2)cc1	2%	7%	26%	9%
Cc1cc(Cl)c(S(=O)(=O)N2CCCC2)cc1OCC(=O)NC1CCCCC1	?	18%	.	0.083µM*
CCOC(=O)c1c(C)[nH]c(C(C)=O)c1C	6%	-4%	10%	4%
CCOC(=O)c1c(C)[nH]c(C)c1C(=O)CSc1nc2ccccc2c(=O)n1-c1ccc(C)cc1	?	5%	?	?
COCCN1C(=O)N(c2cccc(OC)c2)C(=O)C1CC(=O)Nc1cccc(F)c1 (stereo not drawn)	0%	-13%	-1%	4.1µM*
COc1ccc2c(C)cc(SCC(=O)c3ccc4c(c3)OCO4)nc2c1	10µM*	9%	?	?
O=C(COC(=O)c1cc(Cl)ccc1O)NNC(=O)c1ccccc1F	24%	73%	.	.
O=C1C(Cl)=C(NCc2cccnc2)C(=O)c2ccccc21	13µM*	-14%	9.3µM*	8.3µM*
CN(C(=O)CSCC(=O)Nc1ccc(Cl)cc1)C1CCCCC1	7%	2%	.	.
C[C@H]1CCC[C@@H](O)CCC/C=C/c2cc(O)cc(O)c2C(=O)O1	.	8%	81%	1%
O=C1C2CC=CCC2C(=O)N1c1cccc(OS(=O)(=O)c2ccc3ccccc3c2)c1 (stereo not drawn)	6%	-6%	.	3.3µM*
COc1ccc2nc(C)cc(N/N=C/c3cccc(OC)c3O)c2c1	?	-3%	0.093µM*	-9%
CCCC(=O)NC(=S)Nc1ccc(N2CCOCC2)c(Cl)c1	-3%	3%	?	12µM*
SMILES	HCV inh	AMA1-RON2 inh	Pf growth 48h	Pf growth 96h
Cc1ccc2c(c1)C(=O)C(=O)N2CC(=O)Nc1ccccc1NC(=O)c1ccccn1	-9%	56%	-4%	28%
CCOc1cc(C(N)=O)cc(Br)c1OCc1ccccc1	-9%	15%	-7%	50%
O=C(Nc1nnc(C2CC2)o1)c1ccc(S(=O)(=O)N2CCCCC2)cc1	-5%	40%	?	17µM*
CN(C)c1ccc(N=Nc2ccccc2C(=O)OCC(=O)NC2CCCC2)cc1	-5%	7.9µM*	-6%	8.3µM*
COc1ccc(C(=O)N/N=C/c2c[nH]c3ccccc23)cc1	7%	5%	27%	-16%
COC(=O)c1ccc(N)cc1O	-3%	3%	.	10µM*
COc1cccc(Cn2cnc3c(NS(=O)(=O)c4cccc(Cl)c4Cl)c(C)c(C)cc32)c1	13µM*	-15%	?	?
CN(c1ccccc1)S(=O)(=O)c1cccc(NC(=O)CCNC(=O)c2ccc([N+](=O)[O-])cc2)c1	11µM*	-13%	.	.
Cc1cc(S(=O)(=O)Nc2cccc([N+](=O)[O-])c2)c(C)s1	15%	-16%	-4%	2.1µM*
COc1ccc(C(=S)N2CCN(c3ccccc3C)CC2)cc1	?	-7%	?	8.3µM*
COc1ccc(C2Nc3ccccc3C(=O)N2c2ccc(C)cc2)cc1Cn1nnc2ccccc21 (stereo not drawn)	4%	12%	13µM*	?
CCn1c(CC(=O)Nc2cccc(OC)c2)nnc1SCC(=O)N1CCN(c2ccccc2)CC1	-15%	0%	-11%	15%
Cc1c(-c2cccc(Cl)c2)nc2ccccc2c1C(=O)NC1CC1	-9%	9%	-24%	10µM*
O=C(NCc1ccc2c(c1)OCO2)c1ccc(COc2cc(Cl)ccc2Cl)o1	?	-8%	.	6.6µM*
O=C(COc1ccc(F)cc1Cl)Nc1nc(-c2ccccn2)cs1	?	.	?	13µM*
COc1cc(C(=O)Nc2ccc(NC(=O)C(C)C)nc2)cc(OC)c1OC	-4%	-1%	?	0%
CCOC(=O)C1CCN(S(=O)(=O)c2ccc3c4c(cccc24)C(=O)N3CC)CC1	-10%	3%	.	.
Cn1nccc1C(=O)N1CCN(S(=O)(=O)c2ccc(Br)s2)CC1	-5%	-15%	25%	-22%
COc1cccc(NC(=O)C2(C)CCN2C(=O)CCc2ccc(Cl)cc2Cl)c1 (stereo not drawn)	.	5%	.	.
COc1cc2oc(-c3ccc(O)cc3)cc(=O)c2c(O)c1OC	?	67%	-1%	10µM*
CCOC(=O)C1CCCN(C(=O)c2cn(CC)c(=O)c3cc(OC)c(OC)cc23)C1 (stereo not drawn)	3%	1%	-23%	1µM*
Cc1[nH]c(=S)[nH]c(=O)c1Cc1c(O)ccc2ccccc12	20%	22%	.	.
CN1C(=O)/C(=C/c2coc3ccc(O)cc3c2=O)SC1=S	5%	1%	-3%	0%
CCCCNC(=O)Nc1c(C(=O)OCC)[nH]c2ccccc12	24%	1%	6%	8.3µM*
Cc1ccc(C(=O)Oc2ccccc2N2C(=O)C3C4CCC(C4)C3C2=O)cc1 (stereo not drawn)	26%	-20%	26%	20%
CCc1nn2cc(C(=O)c3cc(Cl)ccc3O)cnc2c1-c1ccc(F)cc1	?	-22%	6.6µM*	?
NNC(=O)c1ccc(COc2cccc3ccccc23)cc1	20%	36%	?	?
CCCN(CCC)S(=O)(=O)c1ccc(NC(=O)COc2ccccc2)cc1	-5%	-9%	.	9.3µM*
CCN1CCN(CC(=O)n2c3c(c4ccccc42)CC(C)CC3)CC1 (stereo not drawn)	3.2µM*	-20%	?	.
CCCNC(=O)c1cc(S(=O)(=O)N2CCc3ccccc32)cn1C	8.9µM*	0%	9%	10%
